High-throughput results deposited in PubChem BioAssay by National Center for Advancing Translational Sciences (NCATS).
In the library only some 1.3% were active in any assay of this set; here they are far more common.
EPAC2 antag: qHTS for Antagonist of cAMP-regulated guanine nucleotide exchange factor 2 (EPAC2): primary screen | EPAC2 GEF exchange of Rap1B-BODIPY-GDP, fluorescence | Potency, µM (series often up to 114 µM), actives largely listed as inhibitors | hit rate 0.18% among 360,000 | AID 720708, 2013; also: nearly all actives have a fitted effect of over 45% in size
Target sequence (Q8WZA2 whole entry, looked up): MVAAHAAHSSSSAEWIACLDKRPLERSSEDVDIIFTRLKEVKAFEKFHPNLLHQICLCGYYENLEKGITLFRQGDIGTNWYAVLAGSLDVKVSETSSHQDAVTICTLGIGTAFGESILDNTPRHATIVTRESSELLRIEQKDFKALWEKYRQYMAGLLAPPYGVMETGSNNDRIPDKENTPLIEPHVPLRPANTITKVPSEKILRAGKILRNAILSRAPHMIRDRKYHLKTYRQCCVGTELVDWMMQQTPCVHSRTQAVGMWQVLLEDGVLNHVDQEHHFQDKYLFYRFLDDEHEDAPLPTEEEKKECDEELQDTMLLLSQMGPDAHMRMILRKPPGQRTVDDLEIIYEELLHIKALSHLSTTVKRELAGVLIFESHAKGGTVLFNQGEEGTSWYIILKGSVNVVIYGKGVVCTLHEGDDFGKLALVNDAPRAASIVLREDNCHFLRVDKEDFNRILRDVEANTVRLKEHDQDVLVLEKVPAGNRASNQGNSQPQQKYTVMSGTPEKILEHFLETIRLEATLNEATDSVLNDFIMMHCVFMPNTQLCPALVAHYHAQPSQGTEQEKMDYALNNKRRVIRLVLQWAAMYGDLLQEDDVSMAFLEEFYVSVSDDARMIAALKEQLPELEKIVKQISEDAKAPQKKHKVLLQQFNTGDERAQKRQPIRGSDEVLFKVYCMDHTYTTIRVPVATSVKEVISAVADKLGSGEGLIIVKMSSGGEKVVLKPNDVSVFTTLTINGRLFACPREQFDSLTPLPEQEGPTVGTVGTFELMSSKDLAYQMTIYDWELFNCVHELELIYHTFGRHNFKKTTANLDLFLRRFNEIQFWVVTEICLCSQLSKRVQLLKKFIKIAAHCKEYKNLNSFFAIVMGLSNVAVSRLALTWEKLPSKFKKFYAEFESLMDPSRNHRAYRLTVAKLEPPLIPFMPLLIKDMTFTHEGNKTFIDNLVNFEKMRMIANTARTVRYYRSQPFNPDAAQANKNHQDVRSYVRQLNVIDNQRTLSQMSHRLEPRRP
USP1 inh: Inhibitors of USP1/UAF1: Primary Screen; Ubiquitin carboxyl-terminal hydrolase 1 (Homo sapiens), O94782; recombinant USP1/UAF1, Ub-Rhodamine cleavage fluorescence; Potency, µM (doses to about 57.1 µM), actives largely listed as inhibitors; hit rate 0.23% among 390,000; also: nearly all actives have a fitted effect of over 60% in size
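In this screen, compounds sit with the deubiquitinase complex (1nM) for 15 min at room temperature before Ub-Rho is added at 150nM final. Fluorescence rise is then followed for 6 reads every 60 seconds.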
EPAC1 antagonist: qHTS for Antagonist of cAMP-regulated guanine nucleotide exchange factor 3 (EPAC1): primary screen; EPAC1 GEF assay, Rap1b-BODIPY-GDP exchange fluorescence; Rap guanine nucleotide exchange factor 3 (Homo sapiens), O95398; AID 720709, 2013; Potency, µM (highest dose often 115 µM), actives largely listed as inhibitors; hit rate 0.14% among 360,000; also: nearly all actives have a fitted effect of over 50% in size
EPAC1 ag: qHTS for Agonist of cAMP-regulated guanine nucleotide exchange factor 3 (EPAC1): primary screen. Rap guanine nucleotide exchange factor 3 (Homo sapiens), O95398. EPAC1 agonist qHTS, biochemical assay; response scale: 100% = response to 6.5 mM cAMP. Potency, µM (doses to about 154 µM), most hits filed as activators. hit rate 0.073% among 360,000; also: nearly all actives have a fitted effect of over 60% in size
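Normalized to 6.5 mM cAMP, activity reflects EPAC1-catalysed release of BODIPY-GDP from Rap1B, followed kinetically over 30 min at 480 nm excitation, 540 nm emission. Reaction contained 100 nM EPAC1, 250 nM Rap1B-BODIPY-GDP, 50 uM GDP.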
12-LOX inh: Primary qHTS assay for inhibitors of human arachidonate 12S-lipoxygenase (ALOX12): Round 2. Polyunsaturated fatty acid lipoxygenase ALOX12 (Homo sapiens), P18054. purified 12hLO, xylenol orange hydroperoxide absorbance. Potency, µM (titrated, usually from 108 µM), actives largely listed as inhibitors. hit rate 1.1% among 580,000
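Hydroperoxide product was detected by ferrous iron/xylenol orange as the 573 to 405 nm absorbance ratio. Arachidonic acid at 40 uM (final) was turned over for 30 min at room temperature by 150 nM human 12hLO, pH 7.0 Hepes buffer, after 15 min compound preincubation.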
EPAC2 agonist: qHTS for Agonist of cAMP-regulated guanine nucleotide exchange factor 4 (EPAC2): primary screen | EPAC2 activation, biochemical qHTS; response scale: 100% = 6.5 mM cAMP response | Potency, µM (doses to about 154 µM), most hits filed as activators | hit rate 0.079% among 360,000; also: nearly all actives have a fitted effect of over 50% in size
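Fluorescence exchange assay: 100 nM EPAC2 with 250 nM RAP1B-BODIPY-GDP and 50 uM GDP; compounds tested as a concentration-titration series (qHTS). Loss of Rap1-bound BODIPY-GDP fluorescence read at 480/540 nm; data normalized to 6.5 mM cAMP.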
Hits are given with their value; . = inactive; ? = inconclusive; / = no result shown; ! = not active in a repeat. Calls follow the shape of the dose curve; as a rule, active = well fitted curve in the direction sought with a large enough effect; inconclusive = small, poorly fitted or top-dose-only effect, or another doubt; inactive = no such curve, though single readings can be large; an effect the other way counts as inactive or inconclusive.

SMILES	EPAC2 antag	USP1 inh	EPAC1 antagonist	EPAC1 ag	12-LOX inh	EPAC2 agonist
CCCCN(CC)c1ccc(NS(=O)(=O)c2ccc3c(c2)CCCC3)cc1C(=O)O	/	/	/	/	1.6µM	/
Cc1ccc(/C(O)=C2\C(=O)C(=O)NC2c2cccc(F)c2)cc1 (centres undefined)	/	/	/	/	.	/
CCNC(=O)N1CCCC1c1noc(CCC(=O)NCCC(C)C)n1 (centres undefined)	/	/	/	/	40µM	/
Cc1nc2c(OCc3ccccc3)cccn2c1N(C)C(=O)C1CCCCC1	.	/	.	.	50.1µM	.
Cc1ccc(N2NC3(CCCCCC3)NC2=S)cc1	/	/	/	/	1µM	/
CCCCN1C(=O)C(NC(=O)c2ccc(C(C)(C)C)cc2)(C(F)(F)F)C(C(C)=O)=C1C (centres undefined)	/	/	/	/	.	/
CC(C)(c1cc(Br)c(O)c(Br)c1)c1cc(Br)c(O)c(Br)c1	?	.	?	.	45µM	.
CCN(CC(=O)Nc1ccccc1C(F)(F)F)C(=O)CCc1nc2sc3c(c2c(=O)[nH]1)CCCC3	.	.	.	.	?	.
Cc1cccc(C)c1NC(=S)NC(C)CCc1ccccc1 (centres undefined)	.	.	.	.	39.8µM	.
CC1=NN(c2nc(-c3ccc(Cl)cc3)cs2)C(=O)C1	.	.	?	.	5.6µM	.
O=C(Cc1ccc(Cl)cc1)N1CCN(c2ccccc2O)CC1	/	/	/	/	32µM	/
S=c1nc(-c2cc(Cl)ccc2Cl)[nH][nH]1	.	.	.	.	10µM	.
CC(=O)Oc1cccc(C(=O)Nc2cc(Cl)ccc2O)c1	/	/	/	/	.	/
O=C(Nc1cccc(F)c1)c1cc(-c2ccc[nH]2)n[nH]1	/	/	/	/	20µM	/
Fc1ccc(-c2nc(CSc3nnc4c(Cl)cc(C(F)(F)F)cn34)cs2)cc1	/	/	/	/	.	/
O=C(O)CCNC(=O)C(F)(F)C(F)(F)C(F)(F)C(F)(F)C(F)(F)C(F)(F)F	/	/	/	/	11µM	/
Cc1ccn2c(-c3n[nH]c(=S)n3Cc3ccccc3)c(C)nc2c1	.	.	.	.	8.9µM	.
CCCCCN1CC(=O)N2Cc3[nH]c4ccccc4c3C[C@H]2C1=O	.	.	.	.	?	.
CCc1c(C(=O)Nc2scc(-c3cc(C)ccc3C)c2C#N)csc1C	/	/	/	/	.	/
COc1ccc(-c2onc3ccc(C(=O)/C=C/N(C)C)cc23)cc1	.	?	?	.	35µM	?
O=c1nc2s/c(=C\c3ccc(-c4ccccc4[N+](=O)[O-])o3)c(=O)n2nc1-c1ccccc1	.	?	.	112µM	11µM	71µM
COC(=O)Cc1c(C)c2ccc(OC(=O)c3ccco3)cc2oc1=O	.	.	.	.	.	6.3µM
CC1CC(C)CN(C(=O)c2ccc(C(C)(C)C)cc2)C1 (centres undefined)	/	/	/	/	.	/
CCCCN1C(=O)C2Cc3c([nH]c4ccccc34)CN2C1=S (centres undefined)	.	25µM	.	.	.	.
CCc1ccccc1NC(=O)CNC(=O)c1cc2ccc(F)cc2nc1C	/	/	/	/	.	/
SMILES	EPAC2 antag	USP1 inh	EPAC1 antagonist	EPAC1 ag	12-LOX inh	EPAC2 agonist
Cc1ccc(NC(=S)/N=C(\N)Nc2nc(C)c3cc(C)ccc3n2)c(C)c1	.	.	.	.	?	.
CC1(C)C=C2C(=NN(c3ccccc3)C(N)=C2C#N)CO1	.	4.5µM	.	.	.	.
Fc1cccc(/C=N/Nc2ccc(Cl)c(Cl)c2)c1	/	/	/	/	5.01µM	/
Cn1c(CSc2ccccc2)nc2c1c(=O)[nH]c(=O)n2C	/	/	/	/	.	/
CCOC(=O)c1[nH]c(=S)n(-c2ccccc2)c1C(=O)OCC	.	.	.	.	7.08µM	.
CCCCN(CC)CCNC(=O)COCc1cc(-c2cccs2)on1	/	/	/	/	.	/
COC(=O)C1=C(C)N(Cc2ccccc2)C(=S)N[C@H]1c1ccccc1	?	?	.	.	?	.
S=C1NC(c2ccccc2)=CC(c2ccccc2)N1 (centres undefined)	.	.	.	.	?	.
O=C(COC(=O)C1CC1)Nc1ccccc1Sc1ccccc1	56µM	.	.	.	.	.
O=C(CCc1ccsc1)N(Cc1ccco1)C1CC1	/	/	/	/	16µM	/
C/C(=N/Nc1ccc2ccccc2c1)c1ccccc1	/	/	/	/	2µM	/
c1ccc(-c2nc3ccncc3[nH]2)nc1	/	/	/	/	.	/
CNC(=S)N/N=C/c1cn(CCOc2ccccc2OC)c2ccccc12	.	.	.	.	?	.
O=C1NC(c2ccc(Cl)c([N+](=O)[O-])c2)Nc2ccccc21 (centres undefined)	.	.	.	.	?	.
Cc1sc(/N=C/c2c[nH]c3ccccc23)c(C#N)c1C	/	/	/	/	20µM	/
Cc1cccc(-c2nc(-c3ccc(Br)cc3)no2)c1	/	/	/	/	.	/
CCOC(=O)c1c(S(=O)(=O)N2CCN(C3CCCCC3)CC2)c(C)n(C)c1C	.	.	.	.	.	.
COC(=O)C1=C(C)N(Cc2ccc(Cl)cc2)C(=S)NC1c1ccc(Cl)cc1 (centres undefined)	/	/	/	/	31.6µM	/
COc1cnc(-c2ccccn2)nc1Oc1c(C)cccc1C	14µM	.	.	.	.	.
CCCn1c(C)cc(-c2csc(N)n2)c1C	.	.	.	.	35µM	.
N#C/C(=C\c1ccc(-c2cccc(Br)c2)o1)c1nc2ccccc2[nH]1	/	/	/	/	.	/
Cc1ccc(N2NC3(CCC(C)CC3)NC2=S)cc1 (centres undefined)	/	/	/	/	1.3µM	/
CCCN1C(=O)c2ccccc2NC1c1ccc(OC)c(CSc2ccccn2)c1 (centres undefined)	14µM	.	?	.	.	.
CCCCn1c(N)c(N(C)C(=O)c2ccc(-c3ccccc3F)o2)c(=O)[nH]c1=O	/	/	/	/	.	/
CC(=S)/C=C1\Sc2ccccc2N1C	.	?	.	.	10µM	.
CC(NC(=O)CC12CC3CC(CC(C3)C1)C2)c1ccncc1 (centres undefined)	/	/	/	/	.	/
CCCN1C(=O)c2ccccc2NC1c1ccc(OC)cc1OC (centres undefined)	32µM	.	.	.	.	.
